# Laboratory results from ChEMBL document CHEMBL1961873, “Compounds: GSK PKIS; Assays: Nanosyn kinase panel” (2012).
# Legend:
# [1] = biological target: Serine/threonine-protein kinase MARK2 (Homo sapiens) (UniProt Q7KZI7); details: at 1 µM
# [2] = biological target: PAS domain-containing serine/threonine-protein kinase (Homo sapiens) (UniProt Q96RG2); details: at 0.1 µM
# [3] = biological target: PAS domain-containing serine/threonine-protein kinase (Homo sapiens) (UniProt Q96RG2); details: at 1 µM
# [4] = biological target: Phosphorylase b kinase gamma catalytic chain, skeletal muscle/heart isoform (Homo sapiens) (UniProt Q16816); details: at 0.1 µM
# [5] = biological target: Phosphorylase b kinase gamma catalytic chain, skeletal muscle/heart isoform (Homo sapiens) (UniProt Q16816); details: at 1 µM
# [6] = biological target: T1, Phosphorylase b kinase gamma catalytic chain, liver/testis isoform (Homo sapiens) (UniProt P15735); details: at 0.1 µM
# T1 sequence (whole entry): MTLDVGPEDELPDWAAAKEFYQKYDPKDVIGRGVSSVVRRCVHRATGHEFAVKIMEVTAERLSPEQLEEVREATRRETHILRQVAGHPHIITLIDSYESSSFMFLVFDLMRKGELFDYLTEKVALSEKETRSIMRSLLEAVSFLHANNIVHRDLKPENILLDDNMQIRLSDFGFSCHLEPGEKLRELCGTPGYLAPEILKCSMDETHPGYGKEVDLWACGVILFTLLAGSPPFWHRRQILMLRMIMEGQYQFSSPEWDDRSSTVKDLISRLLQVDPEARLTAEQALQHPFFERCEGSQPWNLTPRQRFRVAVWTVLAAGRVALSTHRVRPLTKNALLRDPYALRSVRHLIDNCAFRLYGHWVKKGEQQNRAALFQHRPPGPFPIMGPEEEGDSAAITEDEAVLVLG
# [7] = biological target: T1, Phosphorylase b kinase gamma catalytic chain, liver/testis isoform (Homo sapiens); details: at 1 µM
# [8] = biological target: Serine/threonine-protein kinase pim-1 (Homo sapiens) (UniProt P11309); details: at 0.1 µM
# Sequence of Serine/threonine-protein kinase pim-1 (Homo sapiens) (P11309 whole entry, looked up): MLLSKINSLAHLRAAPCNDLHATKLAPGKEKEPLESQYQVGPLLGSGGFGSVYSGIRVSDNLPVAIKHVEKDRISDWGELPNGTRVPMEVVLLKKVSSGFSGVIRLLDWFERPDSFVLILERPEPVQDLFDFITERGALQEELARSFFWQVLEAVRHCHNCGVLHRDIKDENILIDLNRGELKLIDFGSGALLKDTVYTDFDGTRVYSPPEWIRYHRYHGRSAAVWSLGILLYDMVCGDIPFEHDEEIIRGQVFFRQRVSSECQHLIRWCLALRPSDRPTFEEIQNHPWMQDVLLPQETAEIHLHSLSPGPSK
# [9] = biological target: Serine/threonine-protein kinase pim-1 (Homo sapiens) (UniProt P11309); details: at 1 µM
# [10] = biological target: Serine/threonine-protein kinase pim-2 (Homo sapiens) (UniProt Q9P1W9); details: at 0.1 µM
# Sequence of Serine/threonine-protein kinase pim-2 (Homo sapiens) (Q9P1W9 whole entry, looked up): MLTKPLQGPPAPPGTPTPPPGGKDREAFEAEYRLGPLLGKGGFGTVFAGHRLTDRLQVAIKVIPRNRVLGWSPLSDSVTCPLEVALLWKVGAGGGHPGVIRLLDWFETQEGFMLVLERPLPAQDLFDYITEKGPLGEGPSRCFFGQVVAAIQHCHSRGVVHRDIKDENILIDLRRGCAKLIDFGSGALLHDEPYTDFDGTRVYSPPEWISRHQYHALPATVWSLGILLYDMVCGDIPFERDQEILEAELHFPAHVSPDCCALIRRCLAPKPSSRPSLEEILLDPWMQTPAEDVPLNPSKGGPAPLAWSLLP
# [11] = biological target: Serine/threonine-protein kinase pim-2 (Homo sapiens) (UniProt Q9P1W9); details: at 1 µM
# [12] = biological target: Serine/threonine-protein kinase pim-3 (Homo sapiens) (UniProt Q86V86); details: at 0.1 µM
# [13] = biological target: Serine/threonine-protein kinase pim-3 (Homo sapiens) (UniProt Q86V86); details: at 1 µM
# [14] = biological target: T2, MAP kinase-activated protein kinase 5 (Homo sapiens) (UniProt Q8IW41); details: at 0.1 µM
# T2 sequence (whole entry): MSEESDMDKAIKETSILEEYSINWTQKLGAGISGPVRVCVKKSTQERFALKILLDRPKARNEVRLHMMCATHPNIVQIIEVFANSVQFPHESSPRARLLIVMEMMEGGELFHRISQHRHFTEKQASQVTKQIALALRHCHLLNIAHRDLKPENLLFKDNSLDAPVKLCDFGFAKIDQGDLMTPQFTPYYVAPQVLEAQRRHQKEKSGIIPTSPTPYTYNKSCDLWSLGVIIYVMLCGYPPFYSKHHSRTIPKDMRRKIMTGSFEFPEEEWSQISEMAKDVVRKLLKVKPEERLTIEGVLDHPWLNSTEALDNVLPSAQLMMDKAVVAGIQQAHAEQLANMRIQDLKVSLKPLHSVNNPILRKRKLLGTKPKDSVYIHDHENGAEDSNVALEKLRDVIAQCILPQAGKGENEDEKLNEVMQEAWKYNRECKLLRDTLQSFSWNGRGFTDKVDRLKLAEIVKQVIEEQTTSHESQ
# [15] = biological target: T2, MAP kinase-activated protein kinase 5 (Homo sapiens); details: at 1 µM
# [16] = biological target: Serine/threonine-protein kinase SIK1 (Homo sapiens) (UniProt P57059); details: at 0.1 µM
# Sequence of Serine/threonine-protein kinase SIK1 (Homo sapiens) (P57059 whole entry): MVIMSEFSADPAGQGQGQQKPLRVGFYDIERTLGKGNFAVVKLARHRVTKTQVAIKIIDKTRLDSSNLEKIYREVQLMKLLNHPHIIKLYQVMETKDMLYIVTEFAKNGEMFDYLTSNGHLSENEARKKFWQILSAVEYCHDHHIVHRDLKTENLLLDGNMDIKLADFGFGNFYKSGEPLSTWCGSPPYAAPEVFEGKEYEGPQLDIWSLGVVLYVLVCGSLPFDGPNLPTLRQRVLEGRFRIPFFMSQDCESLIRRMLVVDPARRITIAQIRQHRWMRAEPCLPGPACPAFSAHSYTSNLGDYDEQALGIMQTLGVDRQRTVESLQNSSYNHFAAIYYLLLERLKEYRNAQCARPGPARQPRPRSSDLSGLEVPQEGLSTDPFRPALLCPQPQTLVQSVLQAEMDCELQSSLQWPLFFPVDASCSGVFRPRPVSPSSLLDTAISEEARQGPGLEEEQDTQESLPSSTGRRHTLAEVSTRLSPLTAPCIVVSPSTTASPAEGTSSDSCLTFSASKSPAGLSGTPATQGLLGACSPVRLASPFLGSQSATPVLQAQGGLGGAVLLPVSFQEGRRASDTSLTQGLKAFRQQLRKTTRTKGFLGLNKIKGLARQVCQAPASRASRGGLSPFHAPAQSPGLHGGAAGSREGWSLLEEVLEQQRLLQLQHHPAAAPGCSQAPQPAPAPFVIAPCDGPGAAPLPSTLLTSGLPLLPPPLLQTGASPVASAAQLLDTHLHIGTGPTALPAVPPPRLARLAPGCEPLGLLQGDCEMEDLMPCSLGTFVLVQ
# [17] = biological target: Serine/threonine-protein kinase SIK1 (Homo sapiens) (UniProt P57059); details: at 1 µM
# [18] = biological target: Serine/threonine-protein kinase SIK2 (Homo sapiens) (UniProt Q9H0K1); details: at 0.1 µM
# Sequence of Serine/threonine-protein kinase SIK2 (Homo sapiens) (Q9H0K1 whole entry, looked up): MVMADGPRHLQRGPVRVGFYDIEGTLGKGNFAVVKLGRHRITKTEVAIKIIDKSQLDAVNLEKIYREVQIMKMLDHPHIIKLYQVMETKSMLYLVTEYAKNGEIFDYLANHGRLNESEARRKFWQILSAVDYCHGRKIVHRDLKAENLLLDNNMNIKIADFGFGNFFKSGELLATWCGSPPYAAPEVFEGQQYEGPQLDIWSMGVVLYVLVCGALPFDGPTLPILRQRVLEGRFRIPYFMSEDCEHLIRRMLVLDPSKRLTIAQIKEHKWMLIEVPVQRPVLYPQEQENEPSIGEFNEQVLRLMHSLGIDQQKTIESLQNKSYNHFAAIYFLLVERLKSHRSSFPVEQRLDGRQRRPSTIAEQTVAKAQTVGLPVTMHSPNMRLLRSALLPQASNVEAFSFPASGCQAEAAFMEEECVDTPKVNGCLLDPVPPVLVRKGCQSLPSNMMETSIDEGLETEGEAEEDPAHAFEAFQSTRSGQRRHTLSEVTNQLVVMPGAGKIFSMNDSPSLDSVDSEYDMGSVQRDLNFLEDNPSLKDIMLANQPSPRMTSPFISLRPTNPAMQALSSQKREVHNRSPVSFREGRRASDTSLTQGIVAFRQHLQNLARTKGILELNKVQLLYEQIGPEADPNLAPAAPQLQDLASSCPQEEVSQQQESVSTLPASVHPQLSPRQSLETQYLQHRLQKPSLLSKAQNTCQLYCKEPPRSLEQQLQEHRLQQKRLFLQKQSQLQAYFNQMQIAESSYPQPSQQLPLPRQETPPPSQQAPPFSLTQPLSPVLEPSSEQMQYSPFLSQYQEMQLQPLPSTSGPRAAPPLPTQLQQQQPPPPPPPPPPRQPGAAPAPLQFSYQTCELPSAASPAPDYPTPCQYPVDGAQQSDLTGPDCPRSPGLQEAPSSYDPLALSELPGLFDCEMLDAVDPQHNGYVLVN
# [19] = biological target: Serine/threonine-protein kinase SIK2 (Homo sapiens) (UniProt Q9H0K1); details: at 1 µM
# [20] = biological target: T3, Serine/threonine-protein kinase TBK1 (Homo sapiens) (UniProt Q9UHD2); details: at 0.1 µM;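 further: values are the mean TBK1 inhibition, taken from the GSK PKIS screening data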
# T3 sequence (whole entry): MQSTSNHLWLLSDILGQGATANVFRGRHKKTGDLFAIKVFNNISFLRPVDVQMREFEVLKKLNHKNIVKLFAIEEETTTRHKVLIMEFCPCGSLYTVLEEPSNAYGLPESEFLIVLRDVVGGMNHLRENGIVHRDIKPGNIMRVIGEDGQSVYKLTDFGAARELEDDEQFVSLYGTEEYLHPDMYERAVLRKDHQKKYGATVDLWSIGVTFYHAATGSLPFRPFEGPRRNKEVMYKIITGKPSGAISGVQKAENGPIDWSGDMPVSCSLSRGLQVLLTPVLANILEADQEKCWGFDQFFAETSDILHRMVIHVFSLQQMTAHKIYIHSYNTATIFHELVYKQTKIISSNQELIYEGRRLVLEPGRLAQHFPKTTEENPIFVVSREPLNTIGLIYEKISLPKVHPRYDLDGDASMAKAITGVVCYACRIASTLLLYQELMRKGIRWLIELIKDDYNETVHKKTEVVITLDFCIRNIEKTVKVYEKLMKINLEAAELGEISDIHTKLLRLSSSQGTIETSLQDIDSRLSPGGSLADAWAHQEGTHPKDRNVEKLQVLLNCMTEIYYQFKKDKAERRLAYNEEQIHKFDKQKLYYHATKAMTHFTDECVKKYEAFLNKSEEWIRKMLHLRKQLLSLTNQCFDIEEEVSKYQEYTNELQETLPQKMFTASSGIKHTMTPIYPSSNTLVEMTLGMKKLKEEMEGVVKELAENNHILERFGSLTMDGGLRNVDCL
# Sequence of PAS domain-containing serine/threonine-protein kinase (Homo sapiens) (Q96RG2 whole entry, the tested form may be a part, canonical isoform): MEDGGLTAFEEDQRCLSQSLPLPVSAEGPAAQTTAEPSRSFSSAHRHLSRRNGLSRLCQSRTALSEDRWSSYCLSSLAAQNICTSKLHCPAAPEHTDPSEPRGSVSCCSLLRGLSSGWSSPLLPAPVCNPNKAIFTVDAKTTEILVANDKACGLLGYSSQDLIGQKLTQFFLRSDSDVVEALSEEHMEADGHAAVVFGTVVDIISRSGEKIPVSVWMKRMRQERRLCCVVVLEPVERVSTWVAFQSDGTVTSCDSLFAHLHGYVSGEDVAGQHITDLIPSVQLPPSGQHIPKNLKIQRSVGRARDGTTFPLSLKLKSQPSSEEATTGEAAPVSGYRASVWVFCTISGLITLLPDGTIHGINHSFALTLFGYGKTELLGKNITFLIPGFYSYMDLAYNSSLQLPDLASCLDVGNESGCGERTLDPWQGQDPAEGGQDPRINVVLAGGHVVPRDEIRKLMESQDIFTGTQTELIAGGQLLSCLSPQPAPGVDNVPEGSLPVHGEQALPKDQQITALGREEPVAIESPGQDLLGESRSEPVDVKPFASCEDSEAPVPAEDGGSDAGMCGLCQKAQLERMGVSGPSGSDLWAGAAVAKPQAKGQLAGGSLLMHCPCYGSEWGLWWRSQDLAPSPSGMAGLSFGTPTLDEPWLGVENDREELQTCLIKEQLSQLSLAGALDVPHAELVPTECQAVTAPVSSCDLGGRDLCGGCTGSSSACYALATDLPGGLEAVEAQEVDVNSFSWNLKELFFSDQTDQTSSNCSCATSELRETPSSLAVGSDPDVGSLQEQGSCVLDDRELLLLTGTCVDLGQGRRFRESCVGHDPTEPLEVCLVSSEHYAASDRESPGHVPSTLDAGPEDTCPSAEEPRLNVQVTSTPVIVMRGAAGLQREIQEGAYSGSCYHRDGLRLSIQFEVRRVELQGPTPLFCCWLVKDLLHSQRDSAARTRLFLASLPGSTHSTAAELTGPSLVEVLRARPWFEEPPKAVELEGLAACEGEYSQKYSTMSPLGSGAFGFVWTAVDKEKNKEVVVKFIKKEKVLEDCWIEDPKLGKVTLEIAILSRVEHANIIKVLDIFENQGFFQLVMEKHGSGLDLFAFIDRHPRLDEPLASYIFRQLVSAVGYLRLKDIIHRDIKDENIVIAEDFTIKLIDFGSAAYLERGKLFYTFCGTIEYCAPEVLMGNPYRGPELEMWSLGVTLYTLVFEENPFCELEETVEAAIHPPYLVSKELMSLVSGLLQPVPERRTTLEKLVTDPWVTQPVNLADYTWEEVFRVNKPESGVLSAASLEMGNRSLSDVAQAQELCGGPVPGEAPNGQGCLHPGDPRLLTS
# Sequence of Serine/threonine-protein kinase MARK2 (Homo sapiens) (Q7KZI7 whole entry, the tested form may be a part): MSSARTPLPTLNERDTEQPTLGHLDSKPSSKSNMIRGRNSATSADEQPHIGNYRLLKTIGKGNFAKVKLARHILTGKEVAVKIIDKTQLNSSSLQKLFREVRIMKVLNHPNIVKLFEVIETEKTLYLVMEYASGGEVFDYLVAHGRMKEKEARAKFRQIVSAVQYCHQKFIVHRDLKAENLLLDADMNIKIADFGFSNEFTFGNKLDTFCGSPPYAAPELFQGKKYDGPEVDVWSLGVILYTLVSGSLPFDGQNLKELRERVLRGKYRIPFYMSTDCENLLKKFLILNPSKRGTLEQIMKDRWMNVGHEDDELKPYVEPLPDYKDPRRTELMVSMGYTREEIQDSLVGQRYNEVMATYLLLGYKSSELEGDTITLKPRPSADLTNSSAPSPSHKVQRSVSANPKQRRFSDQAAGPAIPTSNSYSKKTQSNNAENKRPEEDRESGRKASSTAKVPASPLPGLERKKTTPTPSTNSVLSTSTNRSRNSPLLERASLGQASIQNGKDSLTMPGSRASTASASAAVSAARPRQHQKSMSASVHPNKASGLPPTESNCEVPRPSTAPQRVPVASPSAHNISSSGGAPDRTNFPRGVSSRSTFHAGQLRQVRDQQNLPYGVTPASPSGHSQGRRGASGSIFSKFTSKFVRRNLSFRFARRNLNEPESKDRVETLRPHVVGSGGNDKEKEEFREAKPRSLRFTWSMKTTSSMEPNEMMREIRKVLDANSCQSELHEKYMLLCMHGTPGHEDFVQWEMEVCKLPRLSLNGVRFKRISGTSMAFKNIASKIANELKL
structure (smiles),measurement,setting,value
[O-][S+]1CCN(Cc2ccc(-c3ccc4ncnc(Nc5ccc(OCc6ccccc6)c(F)c5)c4c3)o2)CC1,inhibition,[1],0.88%
same,inhibition,[2],-0.22%
same,inhibition,[3],-1.35%
same,inhibition,[4],1.18%
same,inhibition,[5],-5.45%
same,inhibition,[6],2.22%
same,inhibition,[7],0.5%
same,inhibition,[8],0.8%
same,inhibition,[9],0.1%
same,inhibition,[10],-0.49%
same,inhibition,[11],0.23%
same,inhibition,[12],-1.55%
same,inhibition,[13],-1.98%
same,inhibition,[14],0.41%
same,inhibition,[15],-0.19%
same,inhibition,[16],3.06%
same,inhibition,[17],3.96%
same,inhibition,[18],3.09%
same,inhibition,[19],5.38%
same,inhibition,[20],1.1%
CCn1c(-c2nonc2N)nc2c(C#CC(C)(C)O)nc(CN3CCCC3)cc21,inhibition,[1],10%
same,inhibition,[2],0.49%
same,inhibition,[3],1.59%
same,inhibition,[4],2.9%
same,inhibition,[5],2.56%
same,inhibition,[6],-2.3%
same,inhibition,[7],-1.9%
same,inhibition,[8],0.28%
same,inhibition,[9],-0.73%
same,inhibition,[10],0.26%
same,inhibition,[11],1.6%
same,inhibition,[12],-0.35%
same,inhibition,[13],0.7%
same,inhibition,[14],-0.65%
same,inhibition,[15],-1.46%
same,inhibition,[16],-1.04%
same,inhibition,[17],0.38%
same,inhibition,[18],-6.78%
same,inhibition,[19],-1.41%
same,inhibition,[20],1.77%
O=C1NC(=O)C(c2ccccc2Cl)=C1Nc1cccc(O)c1,inhibition,[1],8.31%
same,inhibition,[2],0.42%
same,inhibition,[3],-0.94%
same,inhibition,[4],1.1%
same,inhibition,[5],1.82%
same,inhibition,[6],3.35%
same,inhibition,[7],0.71%
same,inhibition,[8],1.24%
same,inhibition,[9],1.62%
same,inhibition,[10],-0.21%
same,inhibition,[11],0.28%
same,inhibition,[12],-0.32%
same,inhibition,[13],-0.95%
same,inhibition,[14],0.71%
same,inhibition,[15],0.06%
same,inhibition,[16],1.46%
same,inhibition,[17],5.5%
same,inhibition,[18],8.17%
same,inhibition,[19],10.7%
same,inhibition,[20],2.04%
COc1cc(C)c(NC(=O)CN(C)C)cc1Nc1nc(Nc2cccc(F)c2C(N)=O)c2cc[nH]c2n1,inhibition,[1],-0.1%
same,inhibition,[2],-0.35%
same,inhibition,[3],-3.17%
same,inhibition,[4],8.46%
same,inhibition,[5],43.5%
same,inhibition,[6],4.74%
same,inhibition,[7],8.82%
same,inhibition,[8],8.2%
same,inhibition,[9],43.2%
same,inhibition,[10],0.16%
same,inhibition,[11],2.33%
same,inhibition,[12],0.35%
same,inhibition,[13],16.3%
same,inhibition,[14],0.4%
same,inhibition,[15],1.56%
same,inhibition,[16],1.57%
same,inhibition,[17],5.28%
same,inhibition,[18],0.18%
same,inhibition,[19],-4.44%
same,inhibition,[20],1.95%
CCN1CCC(CC(=O)Nc2n[nH]c3nc(-c4cccs4)c(Br)cc23)CC1,inhibition,[1],0.15%
same,inhibition,[2],-0.58%
same,inhibition,[3],-1.17%
same,inhibition,[4],2.37%
same,inhibition,[5],5.36%
same,inhibition,[6],-4.86%
same,inhibition,[7],-3.7%
same,inhibition,[8],0.1%
same,inhibition,[9],3.88%
same,inhibition,[10],0.19%
same,inhibition,[11],1.48%
same,inhibition,[12],-0.6%
same,inhibition,[13],5.95%
same,inhibition,[14],-1.45%
same,inhibition,[15],-0.83%
same,inhibition,[16],-7.57%
same,inhibition,[17],-6.71%
same,inhibition,[19],-4.25%
same,inhibition,[20],-0.25%
COc1cc2c(cc1Nc1nc(N3CCc4ccccc43)c3cc[nH]c3n1)N(C(=O)CN(C)C)CC2,inhibition,[1],0.39%
same,inhibition,[2],1.45%
same,inhibition,[3],-0.16%
same,inhibition,[5],3.14%
same,inhibition,[6],3.23%
same,inhibition,[7],0.08%
same,inhibition,[8],0.66%
same,inhibition,[9],-0.15%
same,inhibition,[10],-0.35%
same,inhibition,[11],0.38%
same,inhibition,[12],-0.4%
same,inhibition,[13],-1.08%
same,inhibition,[14],0.04%
same,inhibition,[15],-1.65%
same,inhibition,[16],3.24%
same,inhibition,[17],7.48%
same,inhibition,[18],2.51%
same,inhibition,[19],-3.15%
same,inhibition,[20],0.22%
O=C1NC(=O)C(c2cccc(Cl)c2)=C1Nc1ccc(O)c(Cl)c1,inhibition,[1],16.3%
same,inhibition,[2],1.02%
same,inhibition,[3],0.49%
same,inhibition,[4],2.04%
same,inhibition,[5],6.07%
same,inhibition,[6],1.35%
same,inhibition,[7],-1.03%
same,inhibition,[8],1.35%
same,inhibition,[9],3.87%
same,inhibition,[10],0.87%
same,inhibition,[11],1.76%
same,inhibition,[12],-0.02%
same,inhibition,[13],0.87%
same,inhibition,[14],-0.23%
same,inhibition,[15],-0.79%
same,inhibition,[16],-4.1%
same,inhibition,[17],9.22%
same,inhibition,[18],-3.06%
same,inhibition,[19],19.8%
same,inhibition,[20],3.62%
